Assay results from PubChem BioAssay AID2314 (National Center for Advancing Translational Sciences (NCATS), 2010).
Values joined by “and” are separate entries in the source; they are usually repeats but may differ in a detail not shown here. Identical values can stand only once. Out of some 300,000 compounds screened, about 37,000 (12%) were called active. This excerpt belongs to a sample that is enriched for actives. A number with no mark means an inactive call. Rule as the data show it: active = max response mostly above about 13% (no sharp cut-off); inactive = mostly below about 14%.

assay: Cycloheximide Counterscreen for Small Molecule Inhibitors of Shiga Toxin; conditions: cell reporter, cycloheximide protein synthesis inhibition counterscreen; hits give high values; also: read at 38.3 µM for the half of the compounds with a filed dose; 0% is about no effect

| SMILES | max response |
| --- | --- |
| O=C(/C=C/c1ccc(Cl)c([N+](=O)[O-])c1)c1cccnc1 | 9.23% |
| Cc1ccc(C)c(NS(=O)(=O)c2cc(Br)cnc2N)c1 | -1.97% |
| COc1ccc(/C=C/C(=O)N2CCCC2)cc1OC | 5.12% |
| O=S1(=O)CCOC[C@H](CC2CCCCC2)N1Cc1ccc(F)cc1 | 17.1% (active) |
| Cc1cccc(C)c1NC(=O)C1CCCN1C(=O)OC(C)(C)C (configuration not stated) | 6.96% |
| O=C(NCC1CCCO1)c1cc2c([nH]c3ccccc32)c(-c2ccc(F)cc2)n1 (configuration not stated) | -1.44% |
| O=C(CCc1nnc2ccc(NCCCN3CCCC3=O)nn12)NCc1ccccc1Cl | -2.54% |
| CN(C(=O)CSc1nnnn1-c1ccccc1)C1CCCCC1 | 17.1% (active) |
| c1ccc2sc(C3CCCNC3)nc2c1 (configuration not stated) | 30.8% (active) |
| Cc1ccnc2nc(C(=O)Nc3nnc(-c4ccccc4)o3)nn12 | 23.5% (active) |
| CC1CCN(S(=O)(=O)c2ccc3c(c2)n(C)c(=O)n3C)CC1 | 2.78% |
| CCOC(=O)C1Sc2[nH]c(=O)sc2C(c2ccc(Cl)cc2)C1C(=O)OCC (configuration not stated) | -1.02% |
| Cc1nn(C(C)C(=O)NCCC2=CCCCC2)c(=O)c2nn(-c3ccccc3)c(C)c12 (configuration not stated) | 12.2% |
| CCOC(=O)CSc1nnc(-c2ccco2)n1C | -2.04% |
| CCOc1cc(C(=S)N2CCOCC2)ccc1O | -1.42% |
| COc1ccccc1NC(=O)CN(c1ccccc1OC)S(=O)(=O)c1ccccc1 | -1.65% |
| CCOC(=O)c1ccc(NC(=S)N2CCCC2)cc1 | 9.83% |
| Cn1c(SCC(=O)N2CCCCC2)nc2c(c1=O)SCC2 | 9.54% |
| CCOC(=O)Cc1csc(NC(NC(=O)OCC)(C(F)(F)F)C(F)(F)F)n1 | -0.89% |

| SMILES | max response |
| --- | --- |
| O=C(NCC1COc2ccccc2O1)C1(c2ccccc2)CCCC1 (configuration not stated) | -2.77% |
| O=C(CC12CC3CC(CC(C3)C1)C2)Nc1ccc2c(c1)COC2=O | -2.75% |
| COc1ccc(-c2cn(-c3ccc(OC)cc3)c(=S)[nH]2)cc1 | 37.9% (active) |
| Cc1ccc(S(=O)(=O)c2nnn3c2nc(N2CCN(c4ccccn4)CC2)c2ccccc23)cc1 | -2.94% |
| O=C(c1c(Cl)nc2sccn12)N1CCCc2ccccc21 | 11.5% |
| C/C(CCc1ccccc1)=N\NC(=O)c1ccc(CN2CCOCC2)cc1 | 6.88% |
| CCc1nnc(NC(=O)CCC(=O)O)s1 | -1.47% |
| COc1ccc(-c2cc3n(n2)CCc2nc4ccccc4n2-3)cc1 | 9.75% (active) |
| O=C(N/N=C/c1c(Cl)[nH]c2ccccc12)c1sc2ccccc2c1Cl | 12.8% (active) |
| COc1cc(OC)c2ccc(=O)oc2c1C(CCN1CCN(c2ccccc2)CC1)c1ccc2c(c1)OCO2 (configuration not stated) | 1.12% and 1.78% |
| O=C(NC1CCN(Cc2ccccc2)CC1)c1c(F)cccc1F | -3.43% |
| COc1ccc(-c2nc(CCNC(=O)c3ccc(Br)o3)cs2)cc1 | 13.1% |
| COc1cc(S(=O)(=O)Nc2ncn[nH]2)ccc1Cl | -1.79% |
| CCOC(=O)c1c(-c2ccccc2)oc2cc(Br)c(O)c(C=O)c12 | 5.72% |
| Cc1cc(/C=C2/SC(=O)N(CC(=O)N3CCCC3)C2=O)ccc1N1CCOCC1 | 12.3% |
| CCCNC(=O)CCc1c(C)nc2c(c(C)nn2-c2ccc(C)cc2)c1C | -2.97% |
| O=C(Nc1nnc(SCc2ccccc2)s1)c1ccco1 | 23.3% (active) |
| O=C(Nc1ccc2c(c1)OCO2)c1ccc(N2C(=O)c3ccccc3C2=O)cc1 | 14.1% |
| O=C(C1CCN(S(=O)(=O)Cc2ccccc2)CC1)N1CCCc2ccccc21 | 11.2% |

| SMILES | max response |
| --- | --- |
| CCC(C(=O)NCc1cccnc1)n1nc(C)c2sc3ccccc3c2c1=O (configuration not stated) | -10.2% |
| Cc1cnc(C)c(N2CCN(C(=O)C3CCC(=O)N(CCc4cccc(F)c4)C3)CC2)n1 (configuration not stated) | -0.816% |
| CN(c1cccc(NC(=O)Nc2ccc(Cl)cc2)c1)S(C)(=O)=O | 36.6% (active) |
| O=C1OCCN1C(=O)[C@H]1[C@H](c2ccc(Cl)cc2)C(c2cccc(Cl)c2)=NN1c1ccc(Br)cc1 | 1.68% |
| Cc1ccc2[nH]cc(CCNC(=O)c3ccc([N+](=O)[O-])cc3)c2c1 | 0.0509% |
| CC(C)c1ccc(NC2CCCN(C(=O)c3ccncc3)C2)cc1 (configuration not stated) | -4.01% |
| CC(NC(=O)c1cc(=O)[nH]c2ccccc12)c1ccc(F)cc1F (configuration not stated) | -4.29% |
| CC(=O)N1c2ccc(S(=O)(=O)NCCC(=O)N(C)C3CCCCC3)cc2CC1C (configuration not stated) | 10.2% |
| CCN1CCC2(CC1)N=C(c1ccc(F)cc1)C(=S)N2C(=O)c1ccc(C)cc1 | -0.381% |
| CCOc1ccc(N2C(=O)/C(=C/c3ccc(C)o3)N(C)C2=S)cc1 | -2.62% |
| O=C(COc1cccc(-n2cnnn2)c1)NCCC1=CCCCC1 | 0.68% |
| CCCC1CCC(=NNC(=S)NCCc2ccccc2)CC1 (configuration not stated) | 13.6% |
| COc1ccc(Nc2cc(Sc3ccc(OC)cc3)ncn2)cc1 | 12.3% |
| O=C(c1ccccc1)N1CCN(C(=O)N2CCCCC2)CC1 | -3.32% |
| Cc1ccc(-n2nc3cc(Cl)c(NC(=O)c4ccco4)cc3n2)cc1 | 45% (active) |
| O=c1[nH]c(CN2CCOCC2)nc2scc(-c3ccccc3)c12 | 9.91% |
| COc1ccc(C(=O)NC(=S)NC2CCCCC2)cc1 | 72.8% (active) |
| COc1ccc(Cl)cc1NC(=O)C(C)N1CCc2ccccc21 (configuration not stated) | -0.595% |
| C=CCn1c(SCC(=O)NCC2CCCO2)nc2sc(C)c(C)c2c1=O (configuration not stated) | -2.05% |
